Reference: PubChem BioAssay
Activity calls are given as the source filed them.

Legend:
[1] = system: PRMT1 (protein arginine N-methyltransferase 1); assay: PRMT1 binders on small-molecule microarrays, primary screen, biochemical, small-molecule microarray, 635 nm fluorescence (AID 1088); conditions: small-molecule microarray binding, higher = more signal;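 further: binding of Prmt1 protein to compounds spotted on small-molecule microarray slides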
[2] = yeast growth modulation, basal conditions, primary screen, YJM789 clinical isolate, OD600, 24 h (AID 1089);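 further: growth of clinical yeast isolate S. cerevisiae YJM 789 seeded 1000 cells per well; test concentration not given here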; conditions: S. cerevisiae YJM789 growth, higher = more signal, called active from +8 up or from −8 down
[3] = fission yeast growth modulation, primary screen, strain 972, OD600, 24 h, no modulator (AID 1090);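 further: basal condition with compound alone and no growth modifier present; test concentration not given here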; conditions: S. pombe 972 growth, higher = more signal, called active from +8 up or from −8 down
[4] = S. cerevisiae growth modulation with rapamycin, primary screen, strain BY4716, OD600, 96 h (AID 1091); conditions: higher = more signal, called active from +8 up or from −8 down; further: test concentration not given here
[5] = molecular target: Torsin-1A-interacting protein 2 (Homo sapiens) (UniProt Q8NFQ8); assay: LULL1 binders on small-molecule microarray, primary screen, cell lysate, human LULL1 lysate, 635/667 nm fluorescence (AID 1092); conditions: hLULL1 lysate binding, 635 nm fluorescence, higher = more signal;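 further: probe is lysate of COS7 cells overexpressing human LULL1; score merges per-feature 667 nm fluorescence with signal-to-noise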
Torsin-1A-interacting protein 2 (Homo sapiens), sequence (Q8NFQ8 whole entry, looked up): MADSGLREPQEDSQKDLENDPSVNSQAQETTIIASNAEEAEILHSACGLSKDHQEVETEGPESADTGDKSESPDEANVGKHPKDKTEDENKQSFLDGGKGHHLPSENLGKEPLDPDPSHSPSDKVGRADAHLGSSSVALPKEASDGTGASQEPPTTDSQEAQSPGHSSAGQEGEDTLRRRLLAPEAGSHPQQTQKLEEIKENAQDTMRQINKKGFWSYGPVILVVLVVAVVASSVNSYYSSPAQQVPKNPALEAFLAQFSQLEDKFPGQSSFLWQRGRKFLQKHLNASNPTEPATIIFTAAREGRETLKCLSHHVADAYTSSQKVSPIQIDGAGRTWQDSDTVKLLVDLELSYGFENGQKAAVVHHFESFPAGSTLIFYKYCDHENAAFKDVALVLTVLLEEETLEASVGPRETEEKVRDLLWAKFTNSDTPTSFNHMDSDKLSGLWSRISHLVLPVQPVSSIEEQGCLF

[6] = E. coli growth modulation, two-sided OD650, primary screen, E. coli filamentation project, strain DRC41, 24 h (AID 1093); conditions: OD650, 24 h, higher = more signal, called active from +8 up or from −8 down;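 further: MC1000 strain lacking acrAB efflux and sulA so SOS filamentation is blocked; test concentration not given here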
[7] = small-molecule microarray binders of probe aLefty2, primary screen, biochemical, biotinylated probe, 635/667 nm fluorescence (AID 1094); conditions: higher = more signal;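 further: score merges spot fluorescence near 667 nm with spot signal-to-noise ratio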
[8] = system: Noggin (protein binding on small-molecule microarray); assay: Noggin binders on small-molecule microarray, primary screen, biochemical, 635/667 nm fluorescence (AID 1095); conditions: 635 nm fluorescence, higher = more signal;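 further: score merges 667 nm feature fluorescence with signal to noise over triplicate slides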
[9] = molecular target: Neurogenic locus notch homolog protein 3 (Homo sapiens) (UniProt Q9UM47); assay: NOTCH3 binders on small-molecule microarray, primary screen, biochemical, 635/667 nm fluorescence (AID 1096); conditions: NOTCH3 binding, 635 nm fluorescence, higher = more signal
Neurogenic locus notch homolog protein 3 (Homo sapiens), sequence (Q9UM47 whole entry, looked up): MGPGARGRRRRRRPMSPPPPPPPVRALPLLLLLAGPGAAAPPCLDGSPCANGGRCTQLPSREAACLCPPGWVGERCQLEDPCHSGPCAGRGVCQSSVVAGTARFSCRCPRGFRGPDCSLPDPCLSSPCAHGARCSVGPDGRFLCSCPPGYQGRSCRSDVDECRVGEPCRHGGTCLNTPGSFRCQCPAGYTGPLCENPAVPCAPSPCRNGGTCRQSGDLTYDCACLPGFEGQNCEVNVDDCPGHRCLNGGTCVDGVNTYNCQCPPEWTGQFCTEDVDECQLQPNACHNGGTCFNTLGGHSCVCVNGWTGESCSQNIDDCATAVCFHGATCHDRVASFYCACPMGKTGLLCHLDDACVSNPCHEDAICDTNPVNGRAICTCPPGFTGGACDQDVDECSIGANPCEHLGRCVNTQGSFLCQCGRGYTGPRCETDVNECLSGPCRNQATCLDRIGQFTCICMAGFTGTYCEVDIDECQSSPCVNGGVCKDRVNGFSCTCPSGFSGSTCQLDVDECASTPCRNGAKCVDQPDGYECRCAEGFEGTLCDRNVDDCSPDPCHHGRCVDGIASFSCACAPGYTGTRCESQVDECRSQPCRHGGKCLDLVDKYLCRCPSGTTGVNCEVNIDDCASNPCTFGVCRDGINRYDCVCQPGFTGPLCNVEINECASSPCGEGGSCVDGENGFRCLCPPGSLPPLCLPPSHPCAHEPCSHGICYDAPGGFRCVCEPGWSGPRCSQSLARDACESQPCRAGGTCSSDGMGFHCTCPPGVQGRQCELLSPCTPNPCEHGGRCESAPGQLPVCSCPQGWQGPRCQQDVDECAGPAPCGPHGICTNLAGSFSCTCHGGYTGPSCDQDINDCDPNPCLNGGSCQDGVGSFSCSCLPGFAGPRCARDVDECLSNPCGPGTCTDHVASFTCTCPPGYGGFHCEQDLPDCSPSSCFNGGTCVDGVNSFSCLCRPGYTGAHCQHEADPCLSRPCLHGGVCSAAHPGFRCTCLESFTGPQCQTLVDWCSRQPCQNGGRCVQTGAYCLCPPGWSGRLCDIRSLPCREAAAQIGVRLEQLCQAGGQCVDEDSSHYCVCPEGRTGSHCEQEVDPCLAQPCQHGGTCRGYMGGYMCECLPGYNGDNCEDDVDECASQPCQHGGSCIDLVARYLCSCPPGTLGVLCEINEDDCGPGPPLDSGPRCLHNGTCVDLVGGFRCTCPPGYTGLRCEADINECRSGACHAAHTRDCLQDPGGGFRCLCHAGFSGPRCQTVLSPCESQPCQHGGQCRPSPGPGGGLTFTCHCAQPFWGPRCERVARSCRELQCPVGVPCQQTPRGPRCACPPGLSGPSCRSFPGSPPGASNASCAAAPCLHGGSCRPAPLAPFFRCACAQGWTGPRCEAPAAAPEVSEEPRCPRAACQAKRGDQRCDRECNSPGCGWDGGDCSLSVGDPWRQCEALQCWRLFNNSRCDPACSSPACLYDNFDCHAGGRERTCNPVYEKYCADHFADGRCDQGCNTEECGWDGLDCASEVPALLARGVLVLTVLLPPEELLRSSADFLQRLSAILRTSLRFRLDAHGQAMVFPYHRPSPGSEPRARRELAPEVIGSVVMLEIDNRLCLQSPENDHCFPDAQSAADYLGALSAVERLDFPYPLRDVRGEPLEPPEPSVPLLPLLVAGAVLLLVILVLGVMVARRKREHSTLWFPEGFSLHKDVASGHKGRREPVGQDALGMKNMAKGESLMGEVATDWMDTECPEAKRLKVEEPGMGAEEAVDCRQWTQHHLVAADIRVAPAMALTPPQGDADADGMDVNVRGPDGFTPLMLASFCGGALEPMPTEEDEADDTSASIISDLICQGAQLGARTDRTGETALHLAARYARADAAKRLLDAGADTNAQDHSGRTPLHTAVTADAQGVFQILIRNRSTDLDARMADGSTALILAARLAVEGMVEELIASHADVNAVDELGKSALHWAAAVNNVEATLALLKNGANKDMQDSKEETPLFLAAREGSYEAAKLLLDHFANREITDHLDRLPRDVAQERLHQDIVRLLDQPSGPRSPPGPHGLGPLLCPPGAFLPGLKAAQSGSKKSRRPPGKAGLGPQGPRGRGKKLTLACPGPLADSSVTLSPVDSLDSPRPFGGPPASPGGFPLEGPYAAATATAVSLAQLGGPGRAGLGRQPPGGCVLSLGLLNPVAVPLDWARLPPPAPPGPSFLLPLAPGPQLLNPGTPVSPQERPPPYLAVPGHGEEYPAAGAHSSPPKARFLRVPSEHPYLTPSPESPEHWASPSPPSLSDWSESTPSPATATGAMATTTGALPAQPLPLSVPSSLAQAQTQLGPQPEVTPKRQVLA

[10] = small-molecule microarray binders of probe aEGFR, primary screen, biochemical, biotinylated probe, 635/667 nm fluorescence (AID 1097); conditions: higher = more signal;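 further: probe is a biotinylated anti-EGFR antibody binding compounds printed on slides; score combines fluorescence near 667 nm and signal to noise of each spot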
[11] = system: Plasmodium falciparum Sir2 (PF13_0152, Sir2A); assay: pfSir2 binders on small-molecule microarrays, primary screen, biochemical, small-molecule microarray, 635 nm fluorescence (AID 1098); conditions: small-molecule microarray binding, fluorescence 635 nm; higher = more signal;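 further: score merges spot fluorescence intensity with its signal-to-noise ratio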
[12] = small-molecule microarray binders of probe aDKK1, primary screen, biochemical, biotinylated probe, 635/667 nm fluorescence (AID 1099); conditions: higher = more signal;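 further: score merges 667nm spot fluorescence with signal to noise across triplicate slides; reference of the scale not given here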
[13] = small-molecule microarray binders of probe aCHRDL2, primary screen, biochemical, biotinylated probe, 635/667 nm fluorescence (AID 1100); conditions: higher = more signal
[14] = splicing luciferase reporter signal modulators, primary screen, spliceosome inhibition project, cell-based, HEK293, splice +/- reporter (AID 1101); conditions: luminescence, 24 h, higher = more signal, called active from +8 up or from −8 down;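 further: HEK293 cells carrying a splicing-competent luciferase reporter gene; test concentration not given here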
[15] = molecular target: Fibroblast growth factor 10 (Homo sapiens) (UniProt O15520); assay: FGF10 binders on small-molecule microarrays, primary screen, biochemical, small-molecule microarray, 635 nm fluorescence (AID 1102); conditions: FGF10 binding, fluorescence 635 nm, higher = more signal
Fibroblast growth factor 10 (Homo sapiens), sequence (O15520 whole entry, looked up): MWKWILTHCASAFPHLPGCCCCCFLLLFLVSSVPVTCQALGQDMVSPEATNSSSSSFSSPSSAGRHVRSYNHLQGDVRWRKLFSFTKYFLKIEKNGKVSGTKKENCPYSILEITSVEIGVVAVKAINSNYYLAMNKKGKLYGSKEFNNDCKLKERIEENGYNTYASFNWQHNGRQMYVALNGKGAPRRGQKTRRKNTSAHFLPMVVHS

[16] = system: glycogen synthase kinase-3 (GSK3A per assay name; protocol says GSK3B); assay: GSK3 binders on small-molecule microarrays, primary screen, biochemical, small-molecule microarray, 635 nm fluorescence, GSK3A (AID 1103); conditions: small-molecule microarray binding, fluorescence 635 nm; higher = more signal; further: the record names both GSK3A and GSK3B
[17] = molecular target: Epidermal growth factor receptor (Homo sapiens) (UniProt P00533); assay: EGFR binders on small-molecule microarrays, primary screen, biochemical, small-molecule microarray, 635 nm fluorescence (AID 1104); conditions: EGFR binding, higher = more signal;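 further: score merges 667 nm emission intensity with spot signal to noise over triplicate slides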
Epidermal growth factor receptor (Homo sapiens), sequence (P00533 whole entry, looked up): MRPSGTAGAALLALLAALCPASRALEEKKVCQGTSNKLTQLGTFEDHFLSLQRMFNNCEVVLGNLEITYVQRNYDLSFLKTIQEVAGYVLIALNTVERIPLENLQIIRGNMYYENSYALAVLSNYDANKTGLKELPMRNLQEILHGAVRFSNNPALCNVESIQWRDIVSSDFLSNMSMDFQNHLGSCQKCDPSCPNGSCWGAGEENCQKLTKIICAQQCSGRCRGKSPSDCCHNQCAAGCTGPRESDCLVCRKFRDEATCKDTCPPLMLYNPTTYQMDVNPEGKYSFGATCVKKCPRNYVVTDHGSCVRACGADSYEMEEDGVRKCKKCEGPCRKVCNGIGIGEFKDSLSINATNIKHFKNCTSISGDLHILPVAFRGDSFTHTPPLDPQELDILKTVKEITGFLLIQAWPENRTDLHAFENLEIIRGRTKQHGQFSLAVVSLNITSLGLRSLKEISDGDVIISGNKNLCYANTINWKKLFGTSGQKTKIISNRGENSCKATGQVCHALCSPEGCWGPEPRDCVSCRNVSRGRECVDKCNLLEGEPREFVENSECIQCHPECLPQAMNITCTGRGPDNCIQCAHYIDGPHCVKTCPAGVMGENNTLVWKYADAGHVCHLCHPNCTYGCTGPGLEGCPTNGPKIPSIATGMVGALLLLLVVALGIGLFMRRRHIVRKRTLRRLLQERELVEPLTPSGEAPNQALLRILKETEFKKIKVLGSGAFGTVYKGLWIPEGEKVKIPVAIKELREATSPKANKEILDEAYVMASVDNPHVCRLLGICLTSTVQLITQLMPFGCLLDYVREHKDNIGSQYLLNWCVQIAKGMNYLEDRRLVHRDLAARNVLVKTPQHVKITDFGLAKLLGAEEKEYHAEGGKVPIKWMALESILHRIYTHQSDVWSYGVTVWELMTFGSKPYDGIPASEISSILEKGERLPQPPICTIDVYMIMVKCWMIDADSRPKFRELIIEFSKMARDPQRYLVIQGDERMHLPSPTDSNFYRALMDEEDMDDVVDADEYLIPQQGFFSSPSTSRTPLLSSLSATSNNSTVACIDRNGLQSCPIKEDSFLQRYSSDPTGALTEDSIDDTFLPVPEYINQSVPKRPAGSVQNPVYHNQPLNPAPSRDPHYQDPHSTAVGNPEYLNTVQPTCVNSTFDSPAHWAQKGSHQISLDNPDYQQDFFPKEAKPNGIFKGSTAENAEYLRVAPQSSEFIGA

[18] = molecular target: Follistatin-related protein 3 (Homo sapiens) (UniProt O95633); assay: FSTL3 binders on small-molecule microarrays, primary screen, biochemical, small-molecule microarray, 635 nm fluorescence (AID 1105); conditions: FSTL3 binding, higher = more signal;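 further: score merges emission near 667 nm and signal to noise per printed spot across three slides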
Follistatin-related protein 3 (Homo sapiens), sequence (O95633 whole entry, looked up): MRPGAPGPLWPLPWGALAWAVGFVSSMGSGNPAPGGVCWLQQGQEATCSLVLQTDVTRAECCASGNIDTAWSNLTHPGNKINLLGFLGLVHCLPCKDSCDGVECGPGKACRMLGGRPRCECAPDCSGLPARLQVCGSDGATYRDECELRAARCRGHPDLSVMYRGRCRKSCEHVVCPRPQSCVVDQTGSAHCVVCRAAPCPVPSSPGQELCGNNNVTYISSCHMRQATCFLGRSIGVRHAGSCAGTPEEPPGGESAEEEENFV

[19] = molecular target: Dickkopf-related protein 1 (Homo sapiens) (UniProt O94907); assay: DKK1 binders on small-molecule microarrays, primary screen, biochemical, small-molecule microarray, 635 nm fluorescence scan (AID 1106); conditions: DKK1 binding, higher = more signal;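 further: score merges emission near 667 nm with signal to noise over three replicate slides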
Dickkopf-related protein 1 (Homo sapiens), sequence (O94907 whole entry, looked up): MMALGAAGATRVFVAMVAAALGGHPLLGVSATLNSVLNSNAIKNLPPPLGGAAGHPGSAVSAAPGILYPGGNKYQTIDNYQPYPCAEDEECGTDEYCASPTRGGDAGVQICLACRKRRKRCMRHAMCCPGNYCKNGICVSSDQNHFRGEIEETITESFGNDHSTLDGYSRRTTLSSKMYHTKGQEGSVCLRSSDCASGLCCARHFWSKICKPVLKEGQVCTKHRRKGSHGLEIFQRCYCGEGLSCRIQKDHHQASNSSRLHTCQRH

[20] = system: Inhibin beta A chain (activin A); assay: INHBA (activin A) binders on microarrays, primary screen, biochemical, small-molecule microarray, 635 nm fluorescence scan (AID 1107); conditions: small-molecule microarray binding, higher = more signal;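 further: mouse activin A protein probed at 4.33 µg/mL on printed slides; score merges bound-protein fluorescence near 667 nm with spot signal-to-noise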

| Compound | composite z-score [1] | z-score [2] | z-score [3] | z-score [4] | composite z-score [5] | z-score [6] | composite z-score [7] | composite z-score [8] | composite z-score [9] | composite z-score [10] | composite z-score [11] | composite z-score [12] | composite z-score [13] | z-score [14] | composite z-score [15] | composite z-score [16] | composite z-score [17] | composite z-score [18] | composite z-score [19] | composite z-score [20] |
| --- | --- | --- | --- | --- | --- | --- | --- | --- | --- | --- | --- | --- | --- | --- | --- | --- | --- | --- | --- | --- |
| NC(=O)NCC#Cc1ccc2c(c1)[C@]1(C(=O)N2)[C@H](C(=O)O)[C@H]2C(=O)O[C@H](c3ccccc3)[C@H](c3ccccc3)N2[C@@H]1c1ccc(OCCO)cc1 | 1.1 | 0.33 (inactive) | 0.459 (inactive) | -0.524 (inactive) | 1.37 | 0.8 (inactive) | -0.199 | 0.205 | 0.1 | -0.181 | 1.49 | 0.0638 | 0.799 | -0.253 (inactive) | 0.261 | -0.547 | -0.03 | 0.582 | 0.158 | 0.882 |
| C=CCC(OC(C)=O)[C@@H]1[C@@H](N(Cc2cc3ccccc3o2)C(=O)Cc2ccc(F)cc2)c2cc(OCCCO)ccc2N1C(=O)c1ccc2ccccc2c1 (stereo not given in full) | -0.381 | -0.313 (inactive) | 0.716 (inactive) | -0.538 (inactive) | -0.383 | -1.07 (inactive) | -0.0708 | 0.437 | -0.44 | -0.112 | -0.365 | -0.0572 | 0.165 | 0.111 (inactive) | -0.234 | -0.711 | 0.0137 | 0.331 | 0.0521 | 1.04 |
| COC(=O)C1=CC(CCCO)=CC(C2CC2)N(C)C=C1C(=O)OC (stereo not given) | 0.723 | -1.81 (inactive) | -0.761 (inactive) | -1.62 (inactive) | 2.79 | -0.705 (inactive) | -0.117 | -0.178 | -0.752 | -0.43 | 0.948 | -0.302 | 0.41 | -0.519 (inactive) | -0.259 | -0.302 | -0.0025 | 0.481 | -0.673 | 0.576 |
| [N-]=[N+]=NCc1ccccc1C[C@@]1(C(=O)N2CCOCC2)N=C(c2ccc(OCCCO)cc2)O[C@@H]1c1ccccc1 | 1.42 | -1.11 (inactive) | -1.72 (inactive) | 33 (active) | 3.33 | 0.386 (inactive) | 0.349 | -0.519 | 0.553 | 0.801 | 0.511 | 0.881 | 1.18 | -0.691 (inactive) | 1.03 | 1.28 | 0.0805 | -0.14 | -0.519 | 0.686 |
| O=C1O[C@@H](c2ccccc2)[C@@H](c2ccccc2)N2[C@@H](c3ccccc3OCCO)[C@]3(C(=O)Nc4ccc(C#CCCO)cc43)[C@@H](C(=O)N3CCCCCCC3)[C@H]12 | 1.53 | 0.295 (inactive) | -4.61 (inactive) | 1.33 (inactive) | 5.16 | -0.798 (inactive) | 1.99 | 2.28 | 1.01 | 1.49 | 2.19 | 3.2 | 1.87 | -1.32 (inactive) | 1.71 | 1.45 | 2.05 | 1.78 | 2.69 | 2.05 |
